The source of these data is PubChem BioAssay (Tox21).

Structures are written as SMILES. Values without a mark were called inactive. Results filed as inconclusive are left out. Calls of active or inactive are those of the source. Unless noted, calls come from the whole dose curve; as a rule, active = well fitted curve in the direction sought with a large enough effect in the repeat runs; inconclusive = weak or mixed curves; inactive = no such curve, though single readings can be large; an effect the other way counts as inactive or inconclusive.

The nature of experiment [1]: qHTS assay for small molecule agonists of the p53 signaling pathway (AID 651631; calls by dose curve; note: nearly all actives have a fitted effect of over 15% in size; note: potency is the fitted concentration of half-maximal effect). The gist of the method: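 p53RE-bla HCT-116 cells; compounds 16 h, 37 °C; LiveBLAzer B/G FRET substrate 2 h RT; fluorescence intensity read-out, qHTS format.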
Experiment [2] can be described thus: qHTS assay for small molecule agonists of the p53 signaling pathway - cell viability (AID 651633; calls by dose curve;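 note: p53RE-bla HCT reporter cells with a stable beta-lactamase p53 reporter; series mostly up to about 83 µM; nearly all actives have a fitted effect of over 30% in size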). The procedure, abridged:
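p53RE-bla cells were treated with compound for 16 hours at 37 C. Cytotoxicity was then measured as CellTiter-Glo luminescence after 30 min at room temperature.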
Background: qHTS replaces the single test concentration by a dilution series.

Experiment [3] is described as follows: qHTS assay for small molecules that induce genotoxicity in human embryonic kidney cells expressing luciferase-tagged ATAD5 - cell viability (AID 651634; calls by dose curve; note: nearly all actives have a fitted effect of over 25% in size; note: potency is the fitted concentration of half-maximal effect). The gist of the method: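 Seeding of 2,000 HEK293T ATAD5-luciferase cells per well preceded pin-tool compound transfer. Plates sat 15.5 hr at 37C under 5% CO2, then fluorescence was read after 30 min with CellTiter-Fluor.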

Experiment [4] is described as follows: qHTS assay for small molecule disruptors of the mitochondrial membrane potential - cell viability (AID 720634; calls by dose curve;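 note: human HepG2 liver cancer cells; series mostly up to about 83 µM; nearly all actives have a fitted effect of over 20% in size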). The gist of the method:
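Measuring cytotoxicity alongside mitochondrial potential, the screen quantified ATP by luminescence in HepG2 cells after 1 hr compound incubation and a 30 min room-temperature CellTiter-Glo step.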

Experiment [5] is described as follows: qHTS assay to test for compound auto fluorescence at 590 nm (red) in HepG2 cells (AID 720674). The procedure, abridged:
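Fluorescence at 590 nm emission following 540 nm excitation was recorded from HepG2 wells one hour after compound transfer, with DMSO-only wells as vehicle and Rose Bengal sodium equivalency as the scale.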

Experiment [6] in a line: qHTS assay to test for compound auto fluorescence at 535 nm (green) in HepG2 cells (AID 720675).
The nature of experiment [7]: qHTS assay to test for compound auto fluorescence at 460 nm (blue) in HEK293 cells (AID 720678). The gist of the method: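 Cells were seeded and left to adhere for 4-5 hr at 37C. Compounds were then pin-transferred. After an overnight incubation at 37C under 5% CO2, intrinsic fluorescence at 405/460 nm was measured and referenced to triamterene.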
Experiment [8] can be described thus: qHTS assay to test for compound auto fluorescence at 590 nm (red) in HEK293 cells (AID 720679). The procedure, abridged:
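Each well held 2,000 HEK293 cells in medium containing 10% dialyzed FBS. Following 4-5 hr attachment at 37C, 23 nL test compound or DMSO was added; plates sat overnight, and red fluorescence (540/590nm) was recorded.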

Experiment [9] is described as follows: qHTS assay to test for compound auto fluorescence at 535 nm (green) in HEK293 cells (AID 720680).
Experiment [10] is described as follows: qHTS assay to test for compound auto fluorescence at 460 nm (blue) in HEK293 cell free culture (AID 720681). The procedure, abridged:
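Compounds were added to cell-free DMEM with 10% FBS and fluorescence read directly. The blue channel used 405 nm excitation and 460 nm emission, with triamterene as the reference fluorophore.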

A short description of experiment [11]: qHTS assay to test for compound auto fluorescence at 535 nm (green) in HEK293 cell free culture (AID 720682). The gist of the method: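 Cell-free medium (DMEM, 10% FBS) receives compound or DMSO by pintool. Plate read directly at Ex 485/Em 535 nm. Signal converted to fluorescein equivalency.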
The nature of experiment [12]: qHTS assay to test for compound auto fluorescence at 590 nm (red) in HEK293 cell free culture (AID 720683). The gist of the method:
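Cell-free wells of DMEM with 10% FBS received compound, and intrinsic fluorescence was read at excitation/emission 540/590 nm. Values expressed as equivalence to Rose Bengal sodium.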

A short description of experiment [13]: qHTS assay to test for compound auto fluorescence at 590 nm (red) in HepG2 cell free culture (AID 720684). The gist of the method:
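Compounds are added to culture medium (MEM, 10% FBS) lacking cells, then fluorescence is read at excitation 540 nm, emission 590 nm, with Rose Bengal sodium as the equivalency standard.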

A short description of experiment [14]: qHTS assay to test for compound auto fluorescence at 460 nm (blue) in HepG2 cell free culture (AID 720685). The procedure, abridged:
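Compound (23 nL) or DMSO pinned into cell-free MEM with 10% FBS; blue fluorescence read at 405/460 nm excitation/emission, expressed as auto-fluorescence equivalency to triamterene.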

Experiment [15] can be described thus: qHTS assay to test for compound auto fluorescence at 460 nm (blue) in HepG2 cells (AID 720687). The gist of the method: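 HepG2 cells in MEM with 10% FBS, attached overnight at 37 C, were exposed to compound or DMSO for 1 hr at 37 C, 5% CO2. Blue fluorescence was read at 405/460 nm, with triamterene as reference fluorophore.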
Experiment [16] concerns the target Glucocorticoid receptor (Homo sapiens) (UniProt P04150). The experiment can be described thus: qHTS assay to identify small molecule agonists of the glucocorticoid receptor (GR) signaling pathway (AID 720691; active = well fitted activation curve with a large enough effect in the signal ratio in the repeat runs, not every such curve was filed as active; the % refers to the signal ratio). The gist of the method:
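Reporter read-out: fluorescence intensity following 2 h room-temperature LiveBLAzer B/G FRET substrate loading. Prior step: GR-bla HeLa cells held 4 h, then treated 18 h at 37 C.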

Experiment [17] is described as follows: qHTS assay to test for compound auto fluorescence at 535 nm (green) in HepG2 cell free culture (AID 720686).
The nature of experiment [18]: qHTS assay for small molecules that induce genotoxicity in human embryonic kidney cells expressing luciferase-tagged ATAD5 (AID 651632). Note: nearly all actives have a fitted effect of over 15% in size. The gist of the method: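 Reporter cells (HEK293T) express luciferase-tagged ATAD5, a protein that accumulates after DNA damage. Treat 16 hr at 37C/5% CO2, add Amplite, wait 30 min at RT, and read luminescence.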
The nature of experiment [19]: qHTS assay for small molecule disruptors of the mitochondrial membrane potential (AID 720635). Note: potency is the fitted concentration of half-maximal effect. The procedure, abridged:
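HepG2 cells exposed to compound 1 hr at 37C, then Mito-MPS dye 30 min. Ratio read of aggregate (540/590 nm) versus monomer (490/535 nm) fluorescence.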

Experiment [20] has as its target Glucocorticoid receptor (Homo sapiens) (UniProt P04150). As to the kind of experiment: qHTS assay to identify small molecule antagonists of the glucocorticoid receptor (GR) signaling pathway (AID 720692; active = well fitted inhibition curve with a large enough effect in the signal ratio in the repeat runs, not every such curve was filed as active; the % refers to the signal ratio). The procedure, abridged:
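Dexamethasone (5 nM final) stimulated a stably integrated GRE-beta-lactamase reporter in HeLa cells during 18 h co-incubation with compounds; signal was quantified as fluorescence intensity of B/G FRET substrate after 2 h.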
% is set by controls: 0 for no effect and ±100 for the full control effect.

Glucocorticoid receptor (Homo sapiens), sequence (P04150 whole entry, looked up): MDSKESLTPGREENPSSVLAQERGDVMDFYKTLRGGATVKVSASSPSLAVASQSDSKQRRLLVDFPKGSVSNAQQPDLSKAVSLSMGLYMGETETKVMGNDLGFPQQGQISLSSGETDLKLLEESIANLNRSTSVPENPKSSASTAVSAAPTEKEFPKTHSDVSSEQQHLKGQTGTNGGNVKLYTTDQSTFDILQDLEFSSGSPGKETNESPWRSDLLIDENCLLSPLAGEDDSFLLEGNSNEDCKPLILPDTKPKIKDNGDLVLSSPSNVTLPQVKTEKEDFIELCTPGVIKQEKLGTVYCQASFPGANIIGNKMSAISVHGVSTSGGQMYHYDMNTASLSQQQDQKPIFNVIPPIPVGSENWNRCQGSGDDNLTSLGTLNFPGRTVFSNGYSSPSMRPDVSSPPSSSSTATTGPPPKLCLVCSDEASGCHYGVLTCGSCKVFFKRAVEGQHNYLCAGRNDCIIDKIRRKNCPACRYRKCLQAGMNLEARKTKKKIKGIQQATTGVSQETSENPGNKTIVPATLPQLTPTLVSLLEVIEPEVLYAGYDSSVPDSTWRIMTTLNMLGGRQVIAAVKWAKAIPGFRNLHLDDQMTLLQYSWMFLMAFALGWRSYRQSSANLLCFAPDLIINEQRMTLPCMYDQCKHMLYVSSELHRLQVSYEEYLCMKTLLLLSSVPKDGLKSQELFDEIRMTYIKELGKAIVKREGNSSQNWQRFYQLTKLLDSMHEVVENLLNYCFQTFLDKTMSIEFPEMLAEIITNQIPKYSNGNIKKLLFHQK

In the case of `CC(C)C(O)(c1ccc(OC(F)(F)F)cc1)c1cncnc1` (configuration not stated), the Potency entry in [1], in experiment [2], in [3], in experiment [4], in experiment [7] and in experiment [10] was “inactive” throughout. In addition, the Potency result in experiment [14], in experiment [15] and in experiment [16] was “inactive” throughout. In addition, the compound was classed as inactive in experiment [5], in [6], in experiment [8], in experiment [9], in [11] and in experiment [12]. Besides, the outcome in experiment [13] was inactive.

As for `NC1[C@H]2CN(c3nc4c(cc3F)c(=O)c(C(=O)O)cn4-c3ccc(F)cc3F)C[C@@H]12` (some centres not stated), the Potency in [1] is 29.8 µM (active). For the same compound, the Potency result in experiment [2], in experiment [4], in experiment [7], in [10], in experiment [14] and in [15] was “inactive” each time. The Potency entry in [16] was “inactive”. The result in experiment [5], in experiment [8], in experiment [9], in experiment [11], in [13] and in experiment [17] was inactive.

For `CC1(C)[C@@H](OC(=O)CCC(=O)O)CC[C@]2(C)[C@H]3C(=O)C=C4[C@@H]5C[C@@](C)(C(=O)O)CC[C@]5(C)CC[C@@]4(C)[C@]3(C)CC[C@@H]12`, the Potency entry in experiment [1], in experiment [18], in experiment [2], in experiment [4], in experiment [19] and in experiment [16] was “inactive” in each case. The fluorescence, relative to Rose Bengal in experiment [5] is -0.342% [at 18.6 µM]. The values for the fluorescence, % of fluorescein control in experiment [6] and in experiment [17] were -0.0594% [at 18.6 µM] and 0.0091% [at 18.6 µM], respectively. In addition, in experiment [7], the fluorescence, % of triamterene was 0.0377% [at 18.6 µM]. Further, the fluorescence, % of fluorescent control was 0.163% [at 18.6 µM] in experiment [8]; -0.141% [at 18.6 µM] in [10]; 0.073% [at 18.6 µM] in experiment [12]; 0.0251% [at 18.6 µM] in experiment [14]; -0.0128% [at 18.6 µM] in [15]. Besides, in experiment [9], the fluorescence, % of fluorescein was -0.0149% [at 18.6 µM]. Besides, in [13], the fluorescence, % of Rose Bengal is 0.105% [at 18.6 µM].

Consider `O=C1NC(=O)c2cc([N+](=O)[O-])ccc21`, for which the Potency entry in experiment [1], in experiment [18], in experiment [2], in experiment [4], in [7] and in experiment [10] was “inactive” each time. The Potency result in [14], in [15] and in experiment [16] was “inactive” throughout. For the same compound, the compound was called inactive in experiment [5], in experiment [6], in [8], in experiment [9], in experiment [11] and in experiment [12]. Further, the call in experiment [13] and in [17] was inactive.

As for `O=C1c2ccccc2C(=O)c2c(O)c(O)cc(O)c21`, the Potency result in experiment [1], in [18], in [2], in [4], in experiment [7] and in [10] was “inactive” in each case. The Potency entry in experiment [14], in experiment [15] and in experiment [16] was “inactive” in each case. Further, the Potency in [19] was 27.3 µM (active). Moreover, the compound was called inactive in experiment [5], in [6], in experiment [8], in [9], in [11] and in experiment [13]. Further, in experiment [17], the compound was classed as inactive.

On to `CC(=O)Nc1cc(S(=O)(=O)O)cc2cc(S(=O)(=O)O)c(N=Nc3ccccc3)c(O)c12`, for which the Potency result in experiment [1], in [18], in [2], in [7], in [10] and in experiment [14] was “inactive” throughout. In addition, in experiment [15], the Potency result was “inactive”. Also, the Potency in experiment [3] is 30.6 µM (active). Moreover, the compound was called inactive in experiment [5], in [6], in experiment [8], in [9], in [12] and in experiment [13].

`CC/C=C1/OC(=O)c2ccccc21`: the Potency entry in experiment [1], in [2], in [4], in [19], in [7] and in experiment [10] was “inactive” each time. In addition, the Potency result in experiment [14], in experiment [15], in experiment [16] and in experiment [20] was “inactive” throughout. Also, the outcome in experiment [6], in [8], in experiment [9], in experiment [11], in [12] and in experiment [13] was inactive. Further, the call in [17] was inactive.
